Results: PubChem BioAssay AID1780 (National Center for Advancing Translational Sciences (NCATS), 2009)
The source made the active and inactive calls. Calls follow the shape of the dose curve; as a rule, active = well fitted curve in the direction sought with a large enough effect; inactive = no such curve, though single readings can be large or run the other way.

target: Pyruvate kinase PKM (Homo sapiens) (UniProt P14618); assay: Confirmation Concentration-Response Assay for Activators of Human Muscle isoform 1 Pyruvate Kinase; details: purified hPK-M1, Kinase-Glo ATP luminescence, 1 h; series mostly up to 57.5 µM
Sequence (P14618 whole entry, looked up, canonical isoform): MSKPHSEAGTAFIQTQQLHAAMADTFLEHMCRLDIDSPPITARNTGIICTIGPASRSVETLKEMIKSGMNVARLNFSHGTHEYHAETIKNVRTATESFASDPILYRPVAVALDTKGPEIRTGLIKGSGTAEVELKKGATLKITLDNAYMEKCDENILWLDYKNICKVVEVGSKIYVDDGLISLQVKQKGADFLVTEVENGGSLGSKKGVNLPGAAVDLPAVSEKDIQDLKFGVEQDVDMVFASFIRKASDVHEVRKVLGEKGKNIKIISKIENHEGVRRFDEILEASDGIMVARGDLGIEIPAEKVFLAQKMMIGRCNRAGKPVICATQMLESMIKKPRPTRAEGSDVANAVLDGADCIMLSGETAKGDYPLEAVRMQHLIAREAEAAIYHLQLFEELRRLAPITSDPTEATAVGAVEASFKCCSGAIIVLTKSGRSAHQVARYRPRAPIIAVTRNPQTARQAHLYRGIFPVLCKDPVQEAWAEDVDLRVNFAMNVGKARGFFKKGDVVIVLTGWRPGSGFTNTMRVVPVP
From the text: Confirmatory assay NIH Chemical Genomics Center [NCGC] Matthew G. Vander Heiden, M.D., Ph.D. [Harvard Medical School, 77 Avenue Louis Pasteur, Boston, MA 02115] NCGC Assay Overview: Human pyruvate kinase […] (hPK-M1) enzyme was supplied as a highly purified (>95% pure) preparation from Harvard Medical School and assayed for its ability to generate ATP from ADP using phosphoenolpyruvate (PEP) as a substrate. ATP generation was detected in a coupled reaction by luciferase-mediated luminescence, an ATP-dependent process. Pyruvate kinase substrates, PEP and ADP, were present in the assay at Km and approximately 10-fold below Km respectively. The enzyme was assayed at an intermediate level of activity to screen for both inhibitors and activators.
NCGC Assay Protocol Summary for M1-isoform: Three uL of substrate mix (at r.t.) in assay buffer (50 mM Imidazole pH7.2, 50 mM KCl, 7 mM MgCl2, 0.01% Tween 20, 0.05% BSA) was dispensed into white solid bottom 1,536 well microtiter plates so that the final concentrations of substrates in the assay were 0.1 mM ADP and 0.5 mM PEP. 23 nL of compound were delivered by a pin tool and 1 uL of enzyme mix (final concentration of 1 nM) in assay buffer (4 degree Celsius) was added. Plates were incubated at room temperature for 1 hour. Two uL of detection mix (Kinase-Glo, Promega; at 4 degree Celsius protected from light) was added and luminescence read by a ViewLux (Perkin Elmer) at 1 second exposure/plate. Data were normalized to the uninhibited (row 31). Additionally, a no enzyme and 5-fold enzyme control was dispensed in row 32, split equally between the two conditions.

outcome, inactive:
COc1cccc(S(=O)(=O)N2CCN(S(=O)(=O)c3ccc4c(c3)OCCO4)CC2)c1
C[C@H]1CN(S(=O)(=O)c2c(F)cccc2F)CCN1S(=O)(=O)c1ccc2c(c1)OCCO2
O=S(=O)(c1cccc(F)c1)N1CCN(S(=O)(=O)c2ccc3c(c2)OCCO3)CC1
Cn1c2cc(C=O)sc2c2cnn(Cc3ccccc3F)c(=O)c21
Cc1cc2c(s1)c1cnn(Cc3c(F)cccc3Cl)c(=O)c1n2C
CCCCCn1ncc2c3sc(C)cc3n(C)c2c1=O
CCn1c2cc(C)sc2c2cnn(Cc3ccccc3F)c(=O)c21
O=S(=O)(NC1CCN(S(=O)(=O)c2c(F)cccc2F)C1)c1ccc2c(c1)OCCO2 (stereo not given)
O=S(=O)(NC1CCN(S(=O)(=O)c2ccc3c(c2)OCCO3)CC1)c1c(F)cccc1F
O=S(=O)(c1ccc2c(c1)OCO2)N1CCN(S(=O)(=O)c2c(F)cccc2F)CC1
O=S(=O)(c1cccc(C(F)(F)F)c1)N1CCN(S(=O)(=O)c2ccc3c(c2)OCCO3)CC1
CC(O)c1cc2c(s1)c1cnn(Cc3ccccc3F)c(=O)c1n2C (stereo not given)
O=S(=O)(c1ccc2c(c1)OCCO2)N1CCCN(S(=O)(=O)c2c(F)cccc2F)CC1
O=S(=O)(NC1CCN(S(=O)(=O)c2c(F)cccc2F)CC1)c1ccc2c(c1)OCCO2
O=S(=O)(c1ccc2c(c1)OCCO2)N1CCN(S(=O)(=O)c2c(F)cccc2F)CC1
Cc1cc2c(s1)c1cnn(-c3ccccc3)c(=O)c1n2C
C[C@H]1CN(S(=O)(=O)c2ccc3c(c2)OCCO3)CCN1S(=O)(=O)c1c(F)cccc1F
Cc1cc2c(s1)c1cnn(Cc3ccc(F)cc3)c(=O)c1n2C
Cc1cc2c(s1)c1cnn(Cc3ccc(C(F)(F)F)cc3F)c(=O)c1n2C
O=S(=O)(c1c(F)cccc1F)C1CCN(S(=O)(=O)c2ccc3c(c2)OCCO3)CC1
O=C(c1ccc2c(c1)OCCO2)N1CCN(S(=O)(=O)c2c(F)cccc2F)CC1
CCCc1cc(F)c(S(=O)(=O)N2CCN(S(=O)(=O)c3ccc4c(c3)OCCO4)CC2)cc1F
Cc1cc2c(s1)c1cnn(Cc3cccc(Cn4ncc5c6sc(C)cc6n(C)c5c4=O)c3F)c(=O)c1n2C
Cc1ccc(Cn2ncc3c4sc(C)cc4n(C)c3c2=O)c(C)c1
CC(=O)Nc1cc2c(s1)c1cnn(Cc3ccccc3F)c(=O)c1n2C
O=S(=O)(NCCCCCCNS(=O)(=O)c1c(F)cccc1F)c1ccc2c(c1)OCCO2
Cc1cc2c(s1)c1cnn(Cc3ccccc3Cl)c(=O)c1n2C
O=S(=O)(c1ccc(F)cc1)N1CCN(S(=O)(=O)c2ccc3c(c2)OCCO3)CC1
Cn1c2cc(CO)sc2c2cnn(Cc3ccccc3F)c(=O)c21
CC(=O)c1cc2c(s1)c1cnn(Cc3ccccc3F)c(=O)c1n2C
O=S(=O)(NCCNS(=O)(=O)c1c(F)cccc1F)c1ccc2c(c1)OCCO2
C[C@@H]1CN(S(=O)(=O)c2c(F)cccc2F)CCN1S(=O)(=O)c1ccc2c(c1)OCCO2
O=C1CN(S(=O)(=O)c2c(F)cccc2F)CCN1S(=O)(=O)c1ccc2c(c1)OCCO2
O=S(=O)(c1ccc2c(c1)OCCO2)N1CCN(S(=O)(=O)c2ccccn2)CC1
CC(C)c1cc2c(s1)c1cnn(Cc3ccccc3F)c(=O)c1n2C
COC(=O)c1cc2c(s1)c1cnn(Cc3ccccc3F)c(=O)c1n2C
O=S(=O)(c1ccc2c(c1)OCCO2)N1CCN(S(=O)(=O)c2c(F)ccc(O)c2F)CC1
O=S(=O)(c1ccc(Cl)cc1)N1CCN(S(=O)(=O)c2ccc3c(c2)OCCO3)CC1
O=S(=O)(c1ccc2c(c1)OCCO2)N1CCN(S(=O)(=O)c2cc(F)c(F)cc2F)CC1
Cc1cc2c(s1)c1cnn(Cc3ccc(S(C)(=O)=O)cc3)c(=O)c1n2C
